Cruzain inh noDet = blocks cruzain activity in detergent-free assay | P25779 | purified cruzain, Z-FR-AMC fluorescence, no detergent | Potency, µM, most hits filed as inhibitors | 2.3% of 200,000 active | AID 1476; also: nearly all actives have a fitted effect of over 40% in size
Target sequence (P25779 123-467 limits assumed): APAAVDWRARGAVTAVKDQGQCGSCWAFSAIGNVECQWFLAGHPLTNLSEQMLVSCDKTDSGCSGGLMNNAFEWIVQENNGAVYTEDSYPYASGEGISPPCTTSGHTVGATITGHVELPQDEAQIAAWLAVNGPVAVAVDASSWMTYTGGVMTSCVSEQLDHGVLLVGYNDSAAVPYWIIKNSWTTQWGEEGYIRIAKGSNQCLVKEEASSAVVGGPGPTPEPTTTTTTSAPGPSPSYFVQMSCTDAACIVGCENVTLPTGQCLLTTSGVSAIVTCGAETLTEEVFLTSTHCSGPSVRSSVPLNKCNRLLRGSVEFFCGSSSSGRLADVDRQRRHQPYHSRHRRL
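Detergent-free condition (0.00005% Triton X-100) in acetate buffer pH 5.5 with DTT. 1.5 nM enzyme and compound were pre-mixed 15 min, then 2 uM Z-FR-AMC substrate added; reaction progress from fluorescence change between first and third reads (60 s).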
FBPA Giardia inh = inhibitors of Giardia lamblia fructose-1,6-bisphosphate aldolase; A8B2U2; AID 2451; purified Giardia FBPA; Potency, µM (highest dose often 59.6 µM), most hits filed as inhibitors; 0.71% of 290,000 active; also: nearly all actives have a fitted effect of over 55% in size
Target sequence (A8B2U2 whole entry, looked up): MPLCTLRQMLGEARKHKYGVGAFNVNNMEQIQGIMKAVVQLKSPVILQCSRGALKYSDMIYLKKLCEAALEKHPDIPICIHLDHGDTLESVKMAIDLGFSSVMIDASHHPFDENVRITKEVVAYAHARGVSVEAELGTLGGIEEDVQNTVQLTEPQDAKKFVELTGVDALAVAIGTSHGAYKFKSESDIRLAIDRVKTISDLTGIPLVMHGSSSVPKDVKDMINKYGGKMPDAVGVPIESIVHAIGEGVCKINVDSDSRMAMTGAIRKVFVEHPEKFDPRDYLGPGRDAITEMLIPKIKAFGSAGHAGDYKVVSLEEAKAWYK
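40 nM FBPA preincubated 10 min at RT with compound (up to 57.5 uM final), then substrate plus GAPDH/TPI/NAD/arsenate coupling and diaphorase/resazurin added. Fluorescence read after 20 min at RT, 525/598 nm.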
Cruzain inh Det = blocks cruzain activity in presence of Triton detergent; 0.43% of 200,000 active; AID 1478; Potency, µM, usual class: inhibitors; purified cruzain, Z-FR-AMC fluorescence, 0.01% Triton; P25779; also: nearly all actives have a fitted effect of over 40% in size
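Detergent-containing run (0.01% Triton X-100) in acetate buffer pH 5.5 with 5 mM DTT: enzyme at 1.5 nM final, 15 min compound preincubation at room temperature, then 2 uM Z-FR-AMC substrate. Activity taken as 60 s fluorescence increase at 360/450 nm.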
Each line names hits and unclear results; the compound was inactive in the other large screens; ! = not active in a repeat. The full list was thinned out, with hits kept by preference. Calls follow the shape of the dose curve; as a rule, active = well fitted curve in the direction sought with a large enough effect; inconclusive = small, poorly fitted or top-dose-only effect, or another doubt; inactive = no such curve, though single readings can be large; an effect the other way counts as inactive or inconclusive.

O=C(O)c1cccc(NC(=O)c2ccc(COc3ccc(Cl)cc3)cc2)c1	none (no result: Cruzain inh noDet, Cruzain inh Det)
Cc1cccc(OC(=O)CSc2nnc(-c3ccc4c(c3)OCO4)o2)c1C	none (no result: FBPA Giardia inh)
Cc1ccc(Sc2cncc3sc(C(N)=O)cc23)cc1	none (no result: Cruzain inh noDet, Cruzain inh Det)
C[C@]12C[C@H](O)C3[C@@H](CCC4=CC(=O)CC[C@@]43C)[C@@H]1CC[C@@H]2C(=O)CO (stereo not given in full)	none
O=C(Cc1sc(-c2ccccc2)nc1-c1ccccc1)Nc1ccc(Cl)cc1	Cruzain inh noDet inconclusive
O=[N+]([O-])c1ccc(C2=Nn3c(nnc3-c3ccc(Cl)cc3)SC2)o1	none (no result: FBPA Giardia inh)
Cc1nn(C(C)(C)C)c(OC(=O)c2c(F)cccc2F)c1Sc1ccccc1	none (no result: FBPA Giardia inh)
O=S(=O)(c1ccc(-c2nc3ccccc3s2)cc1)N1CCCC1	Cruzain inh noDet 25µM
Cc1ccc(NC(=O)C2CCCN2S(=O)(=O)c2ccc3nc(-c4ccccc4)[nH]c3c2)cc1F (stereo not given)	none (no result: FBPA Giardia inh)
Cc1nn(-c2ccccc2)c2sc(C(=O)Nc3ccc(Br)cc3)cc12	none (no result: FBPA Giardia inh)
C=CCn1c(=N)c(C(=O)NCCCOC)cc2c(=O)n3cccc(C)c3nc21	Cruzain inh noDet inconclusive, Cruzain inh Det 32µM
COc1ccc(C(=O)c2sc3nc(C)cc(-c4cccs4)c3c2N)cc1	Cruzain inh noDet inconclusive
CC[C@H](C)[C@H](N)C(=O)N[C@H]1CCC(=O)NCC(C(=O)N[C@@H](Cc2ccc(O)cc2)C(=O)N[C@@H](CCCNC(=N)N)C(=O)N[C@@H](CC(C)C)C(=O)N[C@@H](CCCNC(=N)N)C(=O)N[C@@H](Cc2ccc(O)cc2)C(N)=O)NC(=O)[C@@H]2CCCN2C(=O)[C@@H](NC(=O)[C@@H](N)[C@@H](C)CC)CCC(=O)NCC(C(=O)N[C@@H](Cc2ccc(O)cc2)C(=O)N[C@@H](CCCNC(=N)N)C(=O)N[C@@H](CC(C)C)C(=O)N[C@@H](CCCNC(=N)N)C(=O)N[C@@H](Cc2ccc(O)cc2)C(N)=O)NC(=O)[C@@H]2CCCN2C1=O (stereo not given in full)	none (no result: Cruzain inh noDet, Cruzain inh Det)
COc1ccc(-c2nc(C(=O)O)cs2)cc1OC	none (no result: Cruzain inh noDet, Cruzain inh Det)
Cc1sc2ncnc(SCC(=O)N3CCCCC3)c2c1C	none (no result: Cruzain inh noDet, Cruzain inh Det)
Cc1ccc(NC(=O)CC2Nc3ccccc3NC2=O)cc1Cl (stereo not given)	Cruzain inh noDet 25.1µM, Cruzain inh Det inconclusive
O=C1OC(c2ccccc2)=N/C1=C\C=C\c1ccco1	none (no result: Cruzain inh noDet, Cruzain inh Det)
COc1ccccc1C(=O)Nc1ccc2oc(-c3cccc4c(Br)cccc34)nc2c1	Cruzain inh noDet 1.26µM (no result: FBPA Giardia inh)
O=C(NC1CCCc2ccccc21)c1cccc(S(=O)(=O)N2CCN(c3ccccc3)CC2)c1 (stereo not given)	Cruzain inh noDet inconclusive
Cc1ccccc1NC(=S)NC(=O)/C=C/c1ccco1	none (no result: Cruzain inh noDet, Cruzain inh Det)
COC(=O)c1cccc(C23CC4(C2)[C@H](CN(Cc2ccc(-c5ccccc5)cc2)[C@@H]4c2ccccc2)C3c2ccc(C(F)(F)F)cc2)c1 (stereo not given in full)	Cruzain inh noDet 25.1µM
O=C(Cc1cccs1)N=Nc1c(O)[nH]c2ccccc12	none (no result: Cruzain inh noDet, Cruzain inh Det)
Cc1ccc2[nH]c3c(NCCN4CCOCC4)ncnc3c2c1	Cruzain inh noDet 20µM
Cc1sc2cc3c(c(C(=O)c4ccccc4)[n+]2c1C)-c1cccc2cccc-3c12	none
COC(=O)c1ccc(C23CC4(C2)[C@H](CN(Cc2ccc(-c5ccccc5)cc2)[C@@H]4c2ccccc2)C3c2ccc(C(F)(F)F)cc2)cc1 (stereo not given in full)	Cruzain inh noDet inconclusive
COc1ccc(Cn2nnnc2C(c2cccs2)N2CCN(c3ccccc3)CC2)cc1 (stereo not given)	none
CCOC(=O)N1CCN(C2=Nc3cccc4cccc2c34)CC1	FBPA Giardia inh inconclusive
CC1=CC(C)(C)n2c(O)c(C3=NC(=S)NC3=O)c3cc(OC(=O)c4cccc5ccccc45)cc1c32	Cruzain inh noDet 3.16µM
Clc1ccc(-c2nnc(-c3ccco3)nc2N2CCCCC2)cc1	none
CC(C)(C)CC(C)(C)c1cc(O)c(O)c(CN2CCCCC2)c1	none (no result: FBPA Giardia inh)
O=C(Nc1nc2cc(Cl)ccc2s1)C1CCCN(S(=O)(=O)c2cccc3cccnc23)C1 (stereo not given)	Cruzain inh noDet 25µM
COc1ccc(-n2c(C)cc(/C=C3\SC(=O)NC3=O)c2C)cc1	none (no result: Cruzain inh noDet, Cruzain inh Det)
CC1=C(SCCC#N)S/C(=C2\SC(C)=C(SCCC#N)S2)S1	Cruzain inh noDet 25.1µM
C=CCN1C(=O)/C(=C/c2ccc(Br)s2)C(=O)NC1=S	none (no result: Cruzain inh noDet, Cruzain inh Det)
CC(C)Oc1ccc(/C=N/NC(=O)C(CSCc2ccccc2)NC(=O)c2ccc([N+](=O)[O-])cc2)cc1 (stereo not given)	Cruzain inh noDet 20µM
COc1ccccc1NC(=O)CSc1nnc(-c2nonc2NC(C)=O)n1-c1ccccc1	Cruzain inh noDet inconclusive (no result: FBPA Giardia inh)
Cc1ccc(-n2ncc3c(=O)[nH]c(SCC(=O)N4CCOCC4)nc32)cc1	none
COc1cc(O)c2c(O)c3c(c4c2c1[C@@]1(C4)C(C)=CCCC1(C)C)[C@H](O)[C@@]1(O)CC(=O)C(C(N)=O)=C(O)[C@]1(O)C3=O	none (no result: FBPA Giardia inh)
O=C(Cc1sc(-c2ccccc2Cl)nc1-c1ccccc1)Nc1ccc(F)cc1	Cruzain inh noDet 16µM
COc1cc(NCCCCCCCN)c2ncccc2c1	Cruzain inh noDet 16µM, FBPA Giardia inh inconclusive
O=C(NCc1ccccc1)c1cc2ccccc2oc1=O	none (no result: Cruzain inh noDet, Cruzain inh Det)
Cc1ccc(-c2nc3sc(CCNC(=O)c4ccc(F)c(F)c4)c(C)n3n2)cc1	none (no result: FBPA Giardia inh)
O=C1c2sc3nc4n(c(=O)c3c2CCC1Br)CCCCC4 (stereo not given)	FBPA Giardia inh 20µM
CS(=O)(=O)c1ccc(/C=N\NC(N)=S)cc1	none (no result: FBPA Giardia inh)
C(=N\Nc1ccccn1)/c1c[nH]c2ccccc12	none (no result: Cruzain inh noDet, Cruzain inh Det)
Cc1ccn2c(Nc3c(C)cccc3C)c(-c3ccsc3)nc2c1	Cruzain inh noDet inconclusive (no result: FBPA Giardia inh)
C[N@@+]1(CC[N@@+]2(C)CCC[C@H]2c2cccnc2)CCC[C@@H]1c1cccnc1	none (no result: FBPA Giardia inh)
COc1ccc(OC)c(N(CC(=O)NCc2ccccc2)S(=O)(=O)c2ccccc2)c1	none (no result: FBPA Giardia inh)
NC(=O)/N=C(\N)NC(=O)c1ccccc1	none (no result: FBPA Giardia inh)
COc1cc(/C=C/c2nc(C#N)c(N3CCN(C)CC3)o2)cc(OC)c1OC	Cruzain inh noDet 13µM (no result: FBPA Giardia inh)
CCNCCC1(CC)C(=O)NC(=O)NC1=O	none (no result: FBPA Giardia inh)
CCOc1ccc2c(c1)C(c1ccc(C)cc1)=NNC(c1ccc(OC)cc1)=N2	Cruzain inh noDet 15.8µM
COC(=O)c1sccc1NC(=O)/C=C/c1ccc(Cl)cc1	none
CN(C)c1ccc(C(CNC(=O)c2ccccc2Br)c2c[nH]c3ccccc23)cc1 (stereo not given)	Cruzain inh noDet 25µM
CCc1nnc(NS(=O)(=O)c2ccc(NC(=S)NC(=O)/C=C/c3ccc(OC)cc3)cc2)s1	Cruzain inh Det 22µM
CC(=O)Nc1ccc(-c2cc(-c3ccc(NC(C)=O)cc3)nc(-c3ccc(NC(C)=O)cc3)n2)cc1	Cruzain inh noDet 32µM, Cruzain inh Det inconclusive
CC(=O)Nc1ccc(NC(=O)Cc2sc(-c3cccnc3)nc2-c2ccc(C)cc2)cc1	none (no result: Cruzain inh noDet, Cruzain inh Det)
O=C(COC(=O)Cc1ccc(S(=O)(=O)N2CCCCC2)s1)Nc1ccc2c(c1)OCO2	Cruzain inh noDet 10µM
Cc1csc2nc(-c3ccc(NS(=O)(=O)c4cc(F)ccc4F)cc3)cn12	Cruzain inh noDet 32µM (no result: FBPA Giardia inh)
O=C(CCN1C(=O)/C(=C\c2ccccc2F)SC1=S)N1CCCCC1	none (no result: Cruzain inh noDet, Cruzain inh Det)
COC(=O)c1ccc(Sc2ccc(C)cc2)c(N)c1	none
COc1cccc(/C=N/NC(=O)c2cc3cc([N+](=O)[O-])ccc3s2)c1O	Cruzain inh noDet 10µM, Cruzain inh Det 3.5µM
CCCn1c(CCNC(=O)c2cccs2)nc2ccccc21	Cruzain inh Det 16µM
O=S(=O)(Nc1ccc(-c2nc3cccnc3s2)cc1)c1cccs1	Cruzain inh noDet 13µM
CCc1nnc(NC(=O)CSc2nc(-c3ccccc3)cc(-c3ccc(F)cc3)c2C#N)s1	Cruzain inh noDet 7.94µM
O=C(Nc1ccc(Cl)cc1)NC1CCCCC1	none
Cc1ccc(-c2nc3ccccc3s2)cc1NC(=S)NC(=O)c1cccc2ccccc12	Cruzain inh noDet 6.3µM
CC(N)(Cc1ccc(O)c(O)c1)C(=O)O (stereo not given)	FBPA Giardia inh inconclusive
O=C(COC(=O)/C=C/c1ccc2c(c1)OCO2)Nc1ccc(S(=O)(=O)N2CCCC2)cc1	Cruzain inh noDet 31.6µM

Assay outcomes from PubChem BioAssay.
